These compounds were tested on E18 rat cortical neuron-glia co-culture (assay: myelination (MBP fiber length per Olig2+ nucleus), % of 1 µM DAPT response (DMSO = 0) (% of DAPT); higher = more myelination, active = 50 or more). Settings: 5 µM; treatment time: 8 days (DIV5-DIV13).
Method in brief: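 Myelination, expressed as continuous straight MBP fiber length per Olig2+ nucleus, was normalised to 0.1 % DMSO as 0 and a 1 µM positive control as 100. The cultures were primary E18 rat cortical co-cultures dissociated with papain and plated at 20,000 cells/well on poly-d-lysine/laminin-coated 96-well plates. They received library compounds at 1 or 5 µM in myelination medium between DIV5 and DIV13. Analysis covered four 10X fields per well in duplicate wells after 4 % paraformaldehyde fixation and immunostaining for MBP and Olig2 with DAPI.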

Row | SMILES | myelination
1 | CCN(CC)CCOC(=O)C1(C2CCCCC2)CCCCC1 [Dicyclomine] | -24.6 (inactive)
2 | CCc1oc2ccccc2c1C(=O)c1cc(Br)c(O)c(Br)c1 [Benzbromarone] | -9.52 (inactive)
3 | C/C=C1\[C@H]2C=C(C)C[C@]1(N)c1ccc(=O)[nH]c1C2 [Huperzine A] | -5.77 (inactive)
4 | O=C(O)c1cccnc1 [Niacin] | 7.38 (inactive)
5 | Cc1c(OCC(F)(F)F)ccnc1C[S+]([O-])c1nc2ccccc2[nH]1 (stereo not given) [Lansoprazole] | 65.6
6 | Cc1ccc(-c2cc(C(F)(F)F)nn2-c2ccc(S(N)(=O)=O)cc2)cc1 [Celecoxib] | -0.0582 (inactive)
7 | O=C1[C@H]2CCCC[C@H]2C(=O)N1CCCCN1CCN(c2nsc3ccccc23)CC1 [Perospirone] | -34.5 (inactive)
8 | CNC(=C[N+](=O)[O-])NCCSCc1ccc(CN(C)C)o1 [Ranitidine] | -7.22 (inactive)
9 | CCN1CCN(c2cc3c(cc2F)c(=O)c(C(=O)O)cn3C2CC2)CC1 [Enrofloxacin] | -19.3 (inactive)
10 | CC(=O)Nc1ccc(CC(=O)O)cc1 [Actarit] | -10.1 (inactive)
